Screening results (PubChem)
IL1B NFkB inh: blocks IL-1B driven NFkB nuclear translocation in HUVEC cells; 0.43% of 94,000 active; HUVEC IL-1B NFkB p65 nuclear translocation imaging; inhibition, % at 2 µM;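 active = inhibition above about 30% together with a positive call from visual inspection of the well image, limit read from the data; inconclusive = inhibition above a set limit but visual check negative; inactive = inhibition not above a set limit, visual check negative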;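 also: nuclear over cytoplasmic p65 intensity ratio measured by imaging; 0% = IL-1B stimulated DMSO wells and 100% = unstimulated DMSO wells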
NFkB transloc pot: enhances IL-1B driven NFkB nuclear translocation; HUVEC IL-1B NFkB p65 nuclear translocation imaging; activation, % at 2 µM; 0.3% of 94,000 active; AID 819;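 active = activation above 40%, about the mean plus 3 SD, also judged a hit on visual image review; inconclusive = activation above 40% but not a hit on visual review; inactive = activation not above 40% and no visual hit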;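 also: percent activation is computed from the nuclear over cytoplasmic p65 intensity ratio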
TNFa cytotox: HUVEC cytotoxicity counter-screen, TNF alpha stimulated. HUVEC TNFalpha-stimulated, Hoechst cell count, imaging. cell count reduction, % at 2 µM. 0.17% of 93,000 active;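 active = cell count reduction exceeding the screen mean by over 5 SD, scaled to untreated wells per plate, cut at about 78% in these data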;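 also: cells counted after 24 h of TNF alpha exposure following the 1 h pretreatment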
VCAM1 TNFa inh: reduces TNF alpha induced VCAM1 expression in HUVEC; inhibition, % at 2 µM; HUVEC TNFa-induced VCAM-1 immunofluorescence, high-content imaging; 0.48% of 95,000 active;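 active = inhibition above the batch mean plus 3 SD, with images confirmed as a hit by eye, cut at about 37% in these data; inconclusive = inhibition above that limit but hit not confirmed in images; inactive = inhibition not above that limit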;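 also: 0% = TNF-stimulated DMSO wells and 100% = unstimulated control wells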
IL1B cytotox: toxic to HUVEC cells under IL-1B stimulation. 0.41% of 94,000 active. cell count reduction, % at 2 µM. HUVEC cell count loss, Hoechst imaging, IL-1B stimulated;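 active = cell count reduction more than 3 SD above the screen-wide mean, cut at about 70% in these data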;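 also: normalized per plate to untreated control cells as the no-loss baseline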
* marks the source's active call; other numbers are inactive results. Shown are actives, neighbours in structure and some others; about 1.5% of the full set was active somewhere.

For Cc1ccc(CNC(=O)C(Cc2ccccc2)NS(=O)(=O)c2cccs2)cc1 (configuration not stated) the results were IL1B NFkB inh 32.9*, NFkB transloc pot -32.9, TNFa cytotox 1.7, VCAM1 TNFa inh 8.0 and IL1B cytotox -4.3.
For Cc1ccc(S(=O)(=O)Cn2nnnc2C(c2ccccc2)N2CCN(c3ccccc3)CC2)cc1 (configuration not stated) the results were IL1B NFkB inh 56.8*, NFkB transloc pot -56.8, TNFa cytotox -13.9, VCAM1 TNFa inh -6.1 and IL1B cytotox 22.8.
[O-]/[N+](=C\c1ccc(F)cc1)c1ccccc1 was read as IL1B NFkB inh 12.1, NFkB transloc pot -12.1, TNFa cytotox -5.6, VCAM1 TNFa inh 12.5 and IL1B cytotox 3.7.
`O=C(Nc1ccc(-c2cn3ccsc3n2)cc1)C1CCCC1` gave IL1B NFkB inh 99.7*, NFkB transloc pot -99.7, TNFa cytotox -34.7, VCAM1 TNFa inh -1.8 and IL1B cytotox 90.2*.
CCCCNC(=O)OCCNC(=O)NC was read as IL1B NFkB inh -9.3, NFkB transloc pot 9.3, TNFa cytotox -44.1, VCAM1 TNFa inh 13.5 and IL1B cytotox -9.0.
`O=C(CSc1nnc(-c2ccc(OC(F)F)cc2)o1)NCc1cccs1` gave TNFa cytotox -2.9 and VCAM1 TNFa inh 14.1.
For Cc1c(NC(=O)C(C)NCC2CCCO2)c(=O)n(-c2ccccc2)n1C (configuration not stated) the results were IL1B NFkB inh -0.9, NFkB transloc pot 0.9, TNFa cytotox 8.7, VCAM1 TNFa inh 17.6 and IL1B cytotox 1.9.
For COC(=O)C1=C(C)N(CCc2ccccc2)C(=O)C1 the results were IL1B NFkB inh 87.6*, NFkB transloc pot -87.6, TNFa cytotox 16.2, VCAM1 TNFa inh 7.3 and IL1B cytotox 92.6*.
`C(=C1/CCCC2=C1Nc1ncnn1C2c1ccccc1)/c1ccccc1` (configuration not stated) gave IL1B NFkB inh 37.7*, NFkB transloc pot -37.7, TNFa cytotox 2.1, VCAM1 TNFa inh -8.9 and IL1B cytotox 16.7.
`CCn1c(=O)cc(OCC(=O)NCc2ccco2)c2ccccc21` gave IL1B NFkB inh -4.9, NFkB transloc pot 4.9, TNFa cytotox 90.0*, VCAM1 TNFa inh inconclusive and IL1B cytotox 25.5.
`CCC(=O)N1CCN(c2cc(C)ccc2C)CC1` gave IL1B NFkB inh -3.6, NFkB transloc pot 3.6, TNFa cytotox -16.7, VCAM1 TNFa inh -3.0 and IL1B cytotox -35.0.
Screening CCOC(=O)Nc1nnc(CCc2ccccc2)s1 returned IL1B NFkB inh 100.7*, NFkB transloc pot -100.7, TNFa cytotox -14.2, VCAM1 TNFa inh 2.0 and IL1B cytotox -4.9.
For COc1cc(-c2nnc3n2N=C(c2ccccc2)CS3)cc(OC)c1OC the results were IL1B NFkB inh 0.1, NFkB transloc pot -0.1, TNFa cytotox -1.9, VCAM1 TNFa inh 54.3* and IL1B cytotox -17.8.
For C=CCn1c(SCC(=O)OC)nc2sc3c(c2c1=O)CCN(C)C3 the results were IL1B NFkB inh -8.0, NFkB transloc pot 8.0, TNFa cytotox 12.5, VCAM1 TNFa inh 14.6 and IL1B cytotox -7.2.
Screening COc1ccc2c(c1)-c1c(ssc1=S)C(C)(C)N2 returned IL1B NFkB inh 20.3, NFkB transloc pot -20.3, TNFa cytotox 14.4, VCAM1 TNFa inh -25.5 and IL1B cytotox 93.9*.
O=c1c2cc(F)ccc2[nH]c(=S)n1CCCN1CCOCC1 was read as IL1B NFkB inh -0.1, NFkB transloc pot 0.1, TNFa cytotox -1.5, VCAM1 TNFa inh 19.1 and IL1B cytotox -11.4.
Screening CCN1C(=O)/C(=C/c2cccs2)N(C)C1=S returned IL1B NFkB inh -17.7, NFkB transloc pot 17.7, TNFa cytotox -5.5, VCAM1 TNFa inh -1.3 and IL1B cytotox -12.0.
`C=CCOc1c2ccc(C(=O)NCc3ccc(OC)cc3)cc2nn1C` gave IL1B NFkB inh 5.1, NFkB transloc pot -5.1, TNFa cytotox -24.8, VCAM1 TNFa inh -9.9 and IL1B cytotox 3.4.
CCOc1nc(Nc2ccc(OC)c(Cl)c2)nc(OCC)n1 was read as IL1B NFkB inh -14.4, NFkB transloc pot 14.4, TNFa cytotox -12.2, VCAM1 TNFa inh 5.1 and IL1B cytotox -23.2.
For N#Cc1c2c(c(NCc3ccco3)n3c1nc1ccccc13)CCC2 the results were IL1B NFkB inh 6.3, NFkB transloc pot -6.3, TNFa cytotox 84.2*, VCAM1 TNFa inh 52.4 and IL1B cytotox -7.1.
Screening CC(C)(C)NC(=O)c1cccc(NC(=O)CSc2ccccc2)c1 returned IL1B NFkB inh 3.3, NFkB transloc pot -3.3, TNFa cytotox -10.7, VCAM1 TNFa inh 6.2 and IL1B cytotox 10.9.
Screening CCN1CCc2c(sc(NC(=O)c3ccc(S(=O)(=O)N4CCOCC4)cc3)c2C(=O)OC)C1 returned IL1B NFkB inh -17.8, NFkB transloc pot 17.8, TNFa cytotox -30.3, VCAM1 TNFa inh 1.9 and IL1B cytotox -13.3.
Nc1ncnc2nc(Sc3ccc(Cl)cc3)[nH]c12 was read as IL1B NFkB inh 34.1*, NFkB transloc pot -34.1, TNFa cytotox -9.9, VCAM1 TNFa inh 8.1 and IL1B cytotox 6.1.
`O=C(Nc1ccccc1)N1CCn2c1nc1ccccc12` gave IL1B NFkB inh -0.1, NFkB transloc pot 0.1, TNFa cytotox 10.0, VCAM1 TNFa inh 15.9 and IL1B cytotox -8.3.
For COc1ccc(NC(=O)N2CCn3c2nc2ccccc23)cc1 the results were IL1B NFkB inh 19.1, NFkB transloc pot -19.1, TNFa cytotox 5.7, VCAM1 TNFa inh 58.0* and IL1B cytotox 2.3.
`CCOc1ccc(CNC(=O)C2CCCN(S(C)(=O)=O)C2)cc1OC` (configuration not stated) gave IL1B NFkB inh -7.9, NFkB transloc pot 7.9 and IL1B cytotox -14.3.
`Cc1c(Cl)cccc1NC(=O)CN1CCC(C(O)(c2ccccc2)c2ccccc2)CC1` gave IL1B NFkB inh 49.1*, NFkB transloc pot -49.1, TNFa cytotox 13.9, VCAM1 TNFa inh 10.7 and IL1B cytotox -8.7.
For CCc1nc2scc(-c3cccs3)c2c(=O)o1 the results were IL1B NFkB inh 44.9*, NFkB transloc pot -44.9, TNFa cytotox -17.3, VCAM1 TNFa inh 14.4 and IL1B cytotox 8.3.
For O=CNC(Cc1ccccc1)C(=O)O (configuration not stated) the results were IL1B NFkB inh 1.1, NFkB transloc pot -1.1, TNFa cytotox -3.6, VCAM1 TNFa inh 11.0 and IL1B cytotox -12.7.
CSc1ccc(S(=O)(=O)Nc2ccc3c4c(cccc24)CC3)cc1 was read as IL1B NFkB inh 9.4, NFkB transloc pot -9.4, TNFa cytotox 17.5, VCAM1 TNFa inh 43.6* and IL1B cytotox 22.1.
`CCOC(=O)c1cnn(-c2ccccc2)c1-n1cccc1` gave IL1B NFkB inh -5.0, NFkB transloc pot -24.1, TNFa cytotox -14.6, VCAM1 TNFa inh 5.2 and IL1B cytotox 38.8.
